For 95 compounds, Potency results are on record in PubChem BioAssay AID1865 (National Center for Advancing Translational Sciences (NCATS), 2009).

Hit rate of the full screen: of about 280,000 compounds, about 540 (0.19%) were called active. Entries that show only a call come without a potency. Inconclusive results (about 2%) are left out. The call rests on the fitted dose curve; in most records, active means well fitted activation curve with a large enough effect; inconclusive means small, poorly fitted or top-dose-only effect; inactive means flat fitted curve, though single readings scatter. This excerpt belongs to a sample that is enriched for actives.
Potency means the concentration at half of the fitted maximal effect.

This assay is described as follows: Quantitative High-Throughput Screen for Regulators of Epigenetic Control. Further: nearly all actives have a fitted effect of over 60% in size. To be noted: murine LDR cells, GFP reporter derepression, 30 h; series mostly up to 53.9 µM. From the text:
NIH Molecular Libraries Screening Centers Network [MLPCN] NIH Chemical Genomics Center [NCGC] MLSCN Grant: 1 X01 MH079860-01 Assay Provider: Elisabeth D. Martinez, University of Texas SW Medical Center NCGC Assay Overview: The Locus Derepression (LDR) assay detects the derepression or induction of a GFP reporter that is stably integrated in a genomic region of murine cells that is presumably silenced. Transcription of the GFP reporter is controlled by a CMV promoter, which normally is constitutively active. However, this cell line, termed LDR, was selected for lack of constitutive production of GFP. GFP production can be induced by incubating the cells with histone deacetylase or DNA methyltransferase inhibitors (Martinez et al., 2006). Compounds that derepress or induce this reporter locus are identified by enumerating GFP positive cells using a laser-scanning microplate cytometer (Auld et al., 2006). This assay was screened against the MLSMR earlier (AID 597; (Johnson et al., 2008) and has been rescreened here against the expanded collection.
NCGC Assay Protocol Summary: Three hundred LDR cells in 5 uL per well were dispensed into black, clear-bottom 1536-well plates. Twenty-three nL compound was transferred to the assay plate and cells were incubated 30 hours at 37 C. Medium was removed, cells were washed two times with PBS, and GFP-positive cells were enumerated as fluorescent objects between the sizes of 20 to 120 um width and depth using an Acumen Explorer. References Auld, DS, Johnson, RL, Zhang, YQ, Veith, H, Jadhav, A, Yasgar, A, Simeonov, A, Zheng, W, Martinez, ED, Westwick, JK, Austin, CP, Inglese, J (2006). Fluorescent protein-based cellular assays analyzed by laser-scanning microplate cytometry in 1536-well plate format. Methods Enzymol 414: 566-89. Johnson, RL, Huang, W, Jadhav, A, Austin, CP, Inglese, J, Martinez, ED (2008). A quantitative high-throughput screen identifies potential epigenetic modulators of gene expression. Anal Biochem 375: 237-48. Martinez, ED, Dull, AB, Beutler, JA, Hager, GL (2006). High-content fluorescence-based screening for epigenetic modulators. Methods Enzymol 414: 21-36.
With `CC1CCC(N2CC(=O)N(CCC3=CCCCC3)C(c3ccc(F)cc3)C2=O)CC1` (stereo not given), the Potency entry is “inactive”.
Turning to `COc1cc(OC)cc(C(=O)Nc2ccc3nc(Nc4cccc(C(F)(F)F)c4)cc(C)c3c2)c1`, the Potency result is “inactive”.
The same measure for `Cc1nc2sc(C(=O)c3ccccc3)c(N)c2c2c1CCCC2`: “inactive”; for `O=C(CSc1oc(-c2ccco2)nc1S(=O)(=O)c1ccccc1)c1ccc(Cl)cc1`: “inactive”.
To `CCOC(=O)CC1C(=O)NCCN1c1nc2c(C)cccn2c(=O)c1/C=C1\SC(=S)N(C(C)CC)C1=O` (stereo not given) belongs 7.08 µM (active).
The same measure for `COc1ccc(C(=O)N2CCC(c3nc4ccccc4o3)CC2)cc1`: “inactive”; for `O=C(Nc1ccc(Br)cc1)c1cc2nc(-c3ccccc3)cc(-c3ccccc3)n2n1`: “inactive”; for `COc1cccc(NC(=O)N(Cc2cn(C)c3ccccc23)C2CCCCCC2)c1`: “inactive”.
For the compound `CCOCCCNC(=O)c1c(NC(=O)Cc2coc3c(C)c(C)ccc23)sc2c1CCC2`, the Potency entry was “inactive”.
The same measure for `CNC(=O)c1ccc(-c2nc(CN3CCc4ccccc43)c(C)o2)cc1`: “inactive”.
Take `COc1cc(N2CCCC2)c(OC)cc1/C=C(/C#N)c1cccc(Br)c1`: the Potency is 3.55 µM (active).
Regarding `Cc1ccc(NC(=O)CN2c3ccccc3S(=O)(=O)c3ccccc32)cc1F`, the Potency result was “inactive”.
The same measure for `COc1ccc(CCNc2ncnc3onc(-c4ccc(Cl)cc4)c23)c(OC)c1`: “inactive”; for `COc1ccccc1NC(=O)c1ccc(C)s1`: “inactive”; for `CCc1ccc(CNCc2c(C(=O)O)n(Cc3ccc(F)cc3Cl)c3cc(OC)ccc23)cc1`: “inactive”.
The same measure for `CCN1/C(=C\c2ccc3ccccc3[n+]2CC)Sc2cc(C)ccc21`: 0.562 µM (active); for `CC(C)(C)OC(=O)N1CCC(c2c(C(=O)N3CCN(c4cccc(Cl)c4)CC3)cnn2-c2cccc(Cl)c2)CC1`: “inactive”.
Regarding `CCOC(=O)c1c(S(=O)(=O)NCC(=O)Nc2ccc(Cl)c(C(F)(F)F)c2)c(C)n(C)c1C`, the Potency entry was “inactive”.
`CCOC(=O)c1ccc(NC(=O)C2CCN(S(=O)(=O)c3ccc4c(c3)CCCC(=O)N4)CC2)cc1`: the Potency result was “inactive”.
On to `COc1ccc(-c2cccc(NS(=O)(=O)c3cc(C)c(OC)c(C)c3C)c2)nn1`, for which the Potency entry was “inactive”.
`CCOC(=O)c1c(C)oc2ccc(N(C(=O)c3ccncc3)S(=O)(=O)c3ccc(CC)cc3)cc12`: the Potency entry was “inactive”.
As for `COc1ccc(CC(=O)N2CC(=O)Nc3ccc(Br)cc3C2c2ccc(F)cc2)cc1OC` (stereo not given), the Potency result is “inactive”.
To `CN(C)S(=O)(=O)c1cccc(NC(=S)N/N=C/C(=O)c2ccccc2)c1` belongs “inactive”; to `Cc1cs/c(=N\N=C\c2ccc(O)cc2)n1Cc1ccco1`, “inactive”.
In the case of `Cc1c(CNC(C)c2ccccc2)c(C(=O)O)c(C)n1Cc1c(F)cccc1Cl` (stereo not given), the Potency entry was “inactive”.
As to `CC(C)c1ccc(S(=O)(=O)Nc2ccc(O)c(Sc3nc4ccccc4s3)c2)cc1`, the Potency result is “inactive”.
The same measure for `CCOC(=O)c1c(C)nc2c(c1C)c(=O)oc1ccccc12`: “inactive”.
For `Cc1cccc(N2CCN(c3c(CN4CCCC4)c(=O)oc4ccccc34)CC2)c1C`, the Potency entry was “inactive”.
Consider `O=c1nc2s/c(=C\c3ccco3)c(=O)n2nc1Cc1ccccc1`, for which the Potency result was “inactive”.
The same measure for `O=C1CCCc2cc(S(=O)(=O)N3CCCC(C(=O)NCc4ccccc4)C3)ccc2N1` (stereo not given): “inactive”; for `Cc1ccc(Cl)cc1N1CCN(C(=O)c2cnc3c(-c4ccc(F)cc4)c(C)nn3c2C)CC1`: “inactive”.
`Cc1cc(Cl)ccc1NC(=O)Cc1ccc(NC(=O)N2CCCCc3ccccc32)cc1`: the Potency entry was “inactive”.
The same measure for `CC(C)(C)c1ccc(C(=O)NCC(c2ccc(Cl)cc2)N2CCOCC2)cc1` (stereo not given): “inactive”; for `COc1ccc(S(=O)(=O)c2c(Nc3cccc(Cl)c3)sc(C(=O)c3ccccc3)c2N)cc1`: “inactive”.
The same measure for `COc1ccc(-c2cn3nc(N4CCCC(C(=O)NCCCOC(C)C)C4)sc3n2)cc1` (stereo not given): “inactive”; for `O=C(CSc1oc(-c2ccco2)nc1S(=O)(=O)c1ccc(Cl)cc1)c1ccccc1`: “inactive”.
To `Cc1nn(C(C)C(=O)Nc2ccc(C(C)C)cc2)c(=O)c2c1sc1ccccc12` (stereo not given) belongs “inactive”; to `Cc1cccc(C)c1-n1ncc(C(=O)NCCCN2CCCCC2)c1C1CCN(C(=O)OC(C)(C)C)CC1`, “inactive”; to `COc1cc(CN(C(=O)c2ccccc2Br)c2ccccn2)cc(OC)c1OC`, “inactive”.
With `COc1ccccc1Nc1nc(N)nc(N)c1S(=O)(=O)c1ccccc1`, the Potency result is “inactive”.
Consider `COc1ccc(OCc2cn3c(C)cc(C)nc3n2)cc1`, for which the Potency result is “inactive”.
Regarding `CN(C)S(=O)(=O)c1cccc(NC(=S)NCc2ccc3c(c2)OCO3)c1`, the Potency result was “inactive”.
To `COC(=O)c1scc(-c2ccc(C)cc2)c1S(=O)(=O)Nc1cc(Cl)c(OC)cc1OC` belongs “inactive”.
The same measure for `COc1ccc2c(c1)c(=O)c(C(=O)c1ccccc1)cn2CC(=O)Nc1ccc2c(c1)OCCO2`: “inactive”; for `CCOc1cc(-c2nnc(SCC(=O)NC3CCCC3)nc2-c2ccc(OC)c(OCC)c2)ccc1OC`: “inactive”.
To `O=C(c1cccs1)N1CCCC(c2nc(-c3ccc(F)cc3)no2)C1` (stereo not given) belongs “inactive”.
For `COc1ccc(CCNC(=O)CCCn2c(=O)c3ccccc3n(Cc3ccc(C)cc3)c2=O)cc1OC`, the Potency entry was “inactive”.
To `Cc1ccccc1C(=O)Nc1nnc(S(=O)(=O)N(C)c2ccc(Cl)cc2)s1` belongs “inactive”; to `O=C(Nc1c(-c2ccc(F)cc2)nc2ccccn12)c1cccc(F)c1`, “inactive”.
To `CCOC(=O)CC(=O)CSc1nc(-c2ccccc2)cc(-c2ccc(Cl)cc2)c1C#N` belongs “inactive”; to `COc1ccc(Cn2c(C(=O)O)c(CNCc3cccc(OC)c3)c3ccc(C)cc32)cc1`, “inactive”.
The same measure for `Cc1oc(C)c2c(=O)cc(-c3ccc4c(c3)OCO4)cc(OC(=O)c3ccc(Cl)cc3)c12`: “inactive”; for `COc1ccc(Cn2c(=O)c3oc4ccccc4c3n(CC(=O)Nc3ccc(F)cc3F)c2=O)cc1`: 11.2 µM (active).
Take `Cc1cccc(C(=O)Nc2ccc(S(=O)(=O)N3CCCCC3c3cccnc3)cc2)c1` (stereo not given): the Potency entry was “inactive”.
The same measure for `O=S(=O)(NCC(c1ccccc1)N1CCc2ccccc21)c1ccccc1` (stereo not given): “inactive”; for `COCCCNC(=O)c1ccc(NC(=O)c2nsc3ccccc23)cc1`: “inactive”; for `COc1ccc(CCn2cc3c(c2-c2ccc(Br)cc2)c(=O)n(C)c(=O)n3C)cc1OC`: “inactive”.
To `CC(=O)N1c2ccc(S(=O)(=O)N3CCCCCC3)cc2CC1C(=O)NCc1ccccc1C` (stereo not given) belongs “inactive”.
For `Cc1cccc(NC(=O)Cn2cc(S(=O)(=O)Cc3ccccc3Cl)c3ccccc32)c1`, the Potency entry was “inactive”.
To `Cc1ccc(Nc2c(-c3ccc(N(C)C)cc3)nc3nc[nH]n23)cc1` belongs “inactive”; to `CC(=O)c1ccc(NC(c2ccc(F)cc2)c2nnc(-c3ccccc3)o2)cc1` (stereo not given), “inactive”; to `CCCn1c2ccccc2c2cnn(CC(=O)NCCCOC(C)C)c(=O)c21`, “inactive”.
The same measure for `CCOc1ccccc1C(=O)Nc1ccc(S(=O)(=O)N2CCCCC2c2cccnc2)cc1` (stereo not given): “inactive”; for `Cc1ccc(/C=N/NC(=S)Nc2cccc(S(=O)(=O)N(C)C)c2)o1`: 3.98 µM (active).
To `COc1ccc(CCNc2ncnc3c2cnn3-c2ccc(C)cc2)cc1` belongs “inactive”; to `CN(c1ccccc1)c1ccc(/C=c2\s/c(=C(/C#N)C(=O)C(C)(C)C)n(Cc3ccco3)c2=O)cc1`, 6.31 µM (active); to `COc1ccc(C(=O)CSc2nc(C)cc(C)n2)cc1[N+](=O)[O-]`, “inactive”.
As to `COc1ccc(Nc2ncc3c(n2)CCN(C(=O)OC(C)(C)C)C3)cc1`, the Potency result is “inactive”.
The same measure for `Cc1ccc(NC(=O)c2cc(S(=O)(=O)NCCC3=CCCCC3)ccc2F)cc1C`: “inactive”.
The same measure for `CCOc1cc(C(=O)NCCc2csc3nc(-c4ccc(C)cc4)nn23)cc(OCC)c1OCC`: “inactive”; for `Cc1ccc(NC(=O)CSc2nc3ccccc3c3nc(CCn4cncc4C)nn23)cc1F`: “inactive”.
The same measure for `COc1cc2c(cc1OC)C(COc1ccc(F)cc1)N(C(=O)c1ccccc1F)CC2` (stereo not given): “inactive”; for `O=C(NC1CCN(Cc2ccccc2)CC1)c1ccc(Cn2c(=O)c3ccccc3n(Cc3cccc(F)c3)c2=O)cc1`: “inactive”.
For the compound `Cc1cc2oc(C(=O)N(Cc3ccc(Cl)cc3)Cc3ccco3)c(C)c2cc1Cl`, the Potency result was “inactive”.
Turning to `Cc1ccc2c(N)c(C(=O)c3ccccc3)sc2n1`, the Potency entry is “inactive”.
The same measure for `Cc1ccc(NC(=O)Cc2ccc(NC(=O)N3CCCCc4ccccc43)cc2)cc1`: “inactive”.
To `Cc1cccc(CCNC(=O)c2ccc3c(c2)nc2n3CCC(C)C2)c1` (stereo not given) belongs “inactive”; to `CCOC(=O)c1cccc(NC(=O)Cn2cnc3nc4c(cc3c2=O)CCCC4)c1`, “inactive”; to `CC1(C)N=C(SCc2ccccc2Cl)c2ccccc2N1`, “inactive”.
To `Cc1ccc(Cl)cc1N(C)C(=O)C1CCCN(c2ncnc3onc(-c4ccc(F)cc4)c23)C1` (stereo not given) belongs “inactive”.
Turning to `CCCCOc1ccc(CN2C(=O)C(=O)c3cc(Br)cc(C)c32)cc1OC`, the Potency entry is “inactive”.
To `O=C(NCc1ccccc1Cl)c1cccn1-c1nnc(N2CCCCC2)s1` belongs “inactive”; to `COc1cc(OC)c(OC)cc1/C=C/c1nc2cc3ccccc3cc2c(=O)n1-c1ccc(F)c(Cl)c1`, “inactive”; to `CCOC(=O)c1c(C)[nH]c(CCC(=O)NCCCN2CCN(c3cc(C)ccc3C)CC2)c1C`, “inactive”.
To `COc1cc(Cl)c(C)cc1NC(=O)CCc1nc2cccnc2n1Cc1cccs1` belongs “inactive”; to `Cc1ccc(NC(=O)Cn2c(=O)n(-c3ccccc3)c(=O)c3c4c(sc32)CCCC4)cc1`, “inactive”; to `COc1cccc(CNCc2c(C(=O)O)n(Cc3ccc(C)cc3)c3cc(C)ccc23)c1OC`, “inactive”.
The same measure for `CCN1CCN(CCCNC(=O)c2cnn(-c3ccc(C)cc3C)c2C2CCN(C(=O)OC(C)(C)C)CC2)CC1`: “inactive”; for `Cc1cccc2c1-c1sc(C(=O)Nc3ccc(F)cc3F)cc1CO2`: “inactive”.
With `CCCCCn1c(=O)[nH]c2cc(C(=O)Nc3ccc(F)cc3)ccc2c1=O`, the Potency entry is “inactive”.
As for `COc1cccc(CNC(=O)C(=O)NCC(c2cccs2)S(=O)(=O)c2ccccc2)c1` (stereo not given), the Potency result was “inactive”.
To `CC(C)c1ccc2oc(-c3cc(NC(=O)c4cccs4)ccc3Cl)nc2c1` belongs “inactive”.
The same measure for `CCN1CCN(CCCNC(=O)c2ccc3c(c2)sc2nc(-c4ccc(OC)cc4)cn23)CC1`: “inactive”; for `CCOc1ccccc1C(=O)Nc1ccc2c(c1)N(C)C(=O)c1ccccc1S2`: “inactive”.
To `O=S(=O)(c1ccc2nc(NCc3ccccc3Cl)ccc2c1)N1CCCCC1` belongs “inactive”.
